# Test results published in PubChem BioAssay AID1159583 (ICCB-Longwood Screening Facility, Harvard Medical School, 2016).
# Several values for one entry are separate records, joined by “and”; a condition that tells them apart may be missing. Equal entries are not always repeated. Hit rate of the full screen: of about 300,000 compounds, about 310 (0.1%) were called active. Rule as the data show it: active = fluorescence inhibition mostly above about 23% (no sharp cut-off); inactive = mostly below about 17%. This excerpt belongs to a sample that is enriched for actives.
# Test: hypoxia reporter signal reduction in M. tuberculosis – fluorescence, absorbance growth readout, primary screen (AID 1159583)
# Conditions: M. tuberculosis hypoxia-regulated fluorescent reporter, stronger effect = higher value, concentration not given here; growth inhibition: measured here: M. tuberculosis growth (absorbance)
Compound,fluorescence inhibition,growth inhibition
Cc1cc(SCC(=O)NN=Cc2ccccc2C(=O)O)c(C)cc1Br,0.764% (inactive),-1.84%
CC(=NNC(=O)c1cc(-c2cccnc2)nc2ccccc12)c1ccc(O)cc1O,2.22% (inactive),2.87%
CCc1ccc(/C=C2\SC(N3CCOCC3)=NC2=O)cc1,-2.06% (inactive),6.4%
N#Cc1ccc(OCC(=O)NN=CC2CC=CCC2)cc1 (stereo not drawn),15.6% (inactive),1.47%
Cc1sc2nc(C)n(N=Cc3ccc(O)cc3)c(=O)c2c1C,8.51% (inactive),1.4%
CCOC(=O)NN=CC=Cc1ccco1,5.07% (inactive),6.05%
COC(=O)C1=C(c2ccc(OC(F)(F)F)cc2)CC2CCC1N2C(=O)NCCOc1ccc(OC)cc1 (stereo not drawn),0.962% (inactive),6.26%
O=C(NN=Cc1c[nH]c2ccccc12)c1[nH]c2ccc(Br)cc2c1-c1ccccc1,4.24% (inactive),-6.01%
O=C1CCCC1=c1sc(=Cc2cccnc2)c(=O)n1-c1ccccc1,9.8% (inactive),5.53%
CCOC(=O)C1C2COc3ccc(OC)cc3C2N2C(=O)c3cc(OC)ccc3NC(=O)[C@@]12C (stereo partly drawn),-0.571% (inactive),-0.925%
CN1C(=O)/C(=C/C=C2\SCCN2C)OC1=S,-23.3% (inactive),5.47%
CCCCNC(=O)CN1C(=O)NC(Cc2ccccc2)(Cc2ccccc2)C1=O,3.73% (inactive),16.6%
O=C(NN=Cc1ccccn1)c1cc(-c2ccccc2Cl)n[nH]1,10.9% (inactive),11.2%
N#CC(=NNc1cccc(F)c1)C(=O)C1CC1,0.893% (inactive),-0.741%
CC(C)C(NC(=O)c1ccccc1)C(=O)OCC(=O)N1CCCc2ccccc21 (stereo not drawn),6.63% (inactive),6.94%
COC(=O)C1=C(C)N(Cc2ccccc2)C(=NCc2ccco2)NC1c1cccc(F)c1 (stereo not drawn),-3.36% (inactive),4.01%
CCn1c(SCC(=O)NN=C(C)c2ccco2)nnc1-c1ccccc1,-6.87% (inactive),-5.95%
COc1ccc(C=NNc2nc3ccccc3[nH]2)c(OC)c1OC,1.22% (inactive),-0.982%
CC(NCCN1CCOCC1)=C(C#N)C(N)=O,7.39% (inactive),4.01%
O=C(CCCCCCCCC(=O)NN=Cc1ccco1)NN=Cc1ccco1,-1.23% (inactive),5.53%
O=C(NN=Cc1ccncc1)c1cc2c(ccc3ccccc32)o1,-1.63% (inactive),10.4%
Cc1c(C=NNC(=O)c2ccc(F)cc2)cnn1C,2.95% (inactive),1.5%
COc1ccc2c(Cl)c(C(=O)NN=Cc3c(C)[nH]c4ccccc34)sc2c1,12.9% (inactive),-1.23%
COc1cc(C=NNC(=O)Cc2c[nH]c3ccccc23)cc(OC)c1OC,1.09% (inactive),3.89%
Cc1cc(C(=O)NN=Cc2cn[nH]c2-c2ccccc2)cs1,-3.45% (inactive),-1.59%
O=C(NN=Cc1cccc2nccnc12)c1ccncc1,93.3%,

Compound,fluorescence inhibition,growth inhibition
COc1ccc(C(=O)NN=Cc2ccc(OC(=O)c3cccc4ccccc34)c([N+](=O)[O-])c2)cc1,8.45% (inactive),6.08%
CC(C)(C)NS(=O)(=O)c1ccc(NC(=O)NC2CCCCC2)cc1,3.29% (inactive),2.76%
O=C1C2CC3C=CC2(O3)C2OCCCN12 (stereo not drawn),8.99% (inactive),11.9%
C=CCn1c(SCc2ccc(C(=O)NCCO)cc2)nc2ccccc2c1=O,9.54% (inactive),8.96%
CCCCN=C1NC(=Cc2ccco2)C(=O)N1c1ccccc1,8.24% (inactive),10.9%
CCOC(=O)C1=C(N)n2c(sc(=Cc3ccco3)c2=O)=C(C(=O)OC)C1c1ccco1 (stereo not drawn),-1.95% (inactive),-7.35%
O=C1N=C(N2CCOCC2)S/C1=C\C=C/c1ccccc1,16.7% (inactive),6.03%
C/C(C=NNC(=O)c1ccncc1)=C\c1ccccc1,16.5% (inactive),7.43%
CCc1ccc(C=NNC(=O)c2ccccn2)cc1,9.62% (inactive),15.4%
COc1ccc(OC)c(C=NNC(=O)c2[nH]ncc2Br)c1,17.8% (inactive),3.99%
O=C(NN=CC1CC2CCC1C2)C1CC1 (stereo not drawn),-1.06% (inactive),-3.88%
CCc1ccc(S(=O)(=O)NN=Cc2ccc3c(c2)OCO3)cc1,1.76% (inactive),-2.08%
Cc1ccc(C(=O)ON=Cc2ccc3c(c2)OCO3)cc1,2.14% (inactive),12.4%
CC(C)CCn1c(=O)c(C(=O)NN=Cc2cccc(F)c2)c(O)c2ccccc21,5.09% (inactive),2.73%
COc1ccc(C(N)=NOC(=O)c2cccc([N+](=O)[O-])c2)cc1,2.69% (inactive),7.49%
CC=CC=CC(=O)Nc1cccc(C2=NOC3(C2)CC(C(N)=O)N(C(=O)c2ccccc2C(=O)c2ccccc2)C3)c1 (stereo not drawn),-0.767% (inactive),8.5%
CCCC(=O)O[C@]1(C(=O)CCl)C(C)CC2C3CCC4=CC(=O)C=C[C@]4(C)[C@@]3(F)C(=O)C[C@@]21C (stereo partly drawn),-12.7% (inactive),2.62%
CN1CC2C3C(=O)N(C)C(=O)C3[C@](C)(C1=O)N2C(=O)c1ccc(Cl)c(Cl)c1 (stereo partly drawn),18.2% (inactive),5.39%
Cc1cc(C=NO)c(C)n1-c1ccccc1,10.5% (inactive),1.78%
CCOC(=O)c1cc(C)sc1N=CC1C(=O)CC(C)(C)CC1=O,5.08% (inactive),4.24%
NC(=NOC(=O)c1ccc2c(c1)OCO2)c1ccc([N+](=O)[O-])cc1,3.03% (inactive),4.61%
O=C(NN=Cc1ccc2nccnc2c1)c1ccc(Br)cc1,-2.27% (inactive),-1.22%
COCCCNC(=S)NN=Cc1ccc(N(C)C)cc1,11.6% (inactive),2.41%
Cc1cccc(C(=O)NN=C2SCC(=O)N2Cc2ccccc2)c1,-0.985% (inactive),-2.16%
C=CCc1cccc(C=Nc2nc3ccccc3n2CC)c1O,7.78% (inactive),3.33%
COc1cccc(C=NNc2ncnc3c2ncn3Cc2ccccc2)c1O,7.12% (inactive),2.3%

Compound,fluorescence inhibition,growth inhibition
COc1ccc2c(c1)C1C(CO2)C(c2ccccc2)[C@]2(C)C(=O)Nc3cc(F)c(F)cc3C(=O)N12 (stereo partly drawn),12.4% (inactive),11.9%
COC(=O)c1ccc(C=NN2C(C)CCCC2C)cc1 (stereo not drawn),12.1% (inactive),0.227%
O=C(CNC(=O)c1ccc2c(c1)OCCO2)NN=Cc1ccc(Cl)cc1,-0.656% (inactive),8.25%
CC(=O)C=C(C)NC(Cc1c[nH]c2ccccc12)C(=O)O (stereo not drawn),-7.06% (inactive),-3.51%
CCOc1c2ccc(C(=O)NC(C)C3CCCCC3)cc2nn1CCOC (stereo not drawn),1.7% (inactive),7.24%
COc1cccc(C2Oc3ccc(Br)cc3C(=O)C2OC(=O)NC2CCCC2)c1 (stereo not drawn),2.63% (inactive),0.422%
O=C(O)CC1c2cc(C(F)(F)F)ccc2S(=O)(=O)N1C1CCCCC1 (stereo not drawn),13.2% (inactive),14.6%
Oc1ccccc1C=NNc1cccc2cccnc12,2.03% (inactive),5%
CN1C(=O)C(=NOC(=O)c2ccccc2Cl)c2ccccc21,12.3% (inactive),3.63%
COC(=O)[C@]1(Cc2ccccc2)NC(c2ccc(-c3cccc(Cl)c3)c(OC)c2)C2C(=O)N(C)C(=O)C21 (stereo partly drawn),1.8% (inactive),8.95%
O=C(NC1CCCCC1)C1CC=CC2CCN(C3CCCCC3)C(=O)C21 (stereo not drawn),8% (inactive),14.6%
O=C(Cc1cccs1)NN=C/C=C/c1ccco1,8.6% (inactive),14.2%
COCCCN1C(=O)C(=O)C(=C(O)c2ccc(C)cc2)C1c1ccccc1 (stereo not drawn),-3.99% (inactive),-0.925%
COc1ccc(C2CC(=O)C=C(c3ccc(OC(F)(F)F)cc3)C2)cc1OC (stereo not drawn),-7.53% (inactive),0.871%
Cc1ccc(C=NNC(=O)Nc2ccccc2)o1,14.8% (inactive),5.33%
COc1cccc(CNC(=O)CN2C(=O)NC(Cc3ccccc3)(c3ccccc3)C2=O)c1 (stereo not drawn),26.4% (active),52.7%
O=C(Cc1cc(=O)[nH][nH]1)NN=Cc1ccccc1Cl,-6.7% (inactive),3.17%
C#CCOCCOCCOCCNc1nc(N2CCN(C(=O)C(CCC(=O)O)n3cc(C(N)Cc4ccc(O)cc4)nn3)CC2)nc(N2CCN(C(=O)C(C(C)CC)n3cc(C(N)CO)nn3)CC2)n1 (stereo not drawn),8.78% (inactive),6.78%
CC(=O)OCC1OC(CC=NOCC(O)C2OC3OC(C)(C)OC3C2O)C=CC1OC(C)=O (stereo not drawn),9.33% (inactive),7.61%
Nc1cnnc(NN=Cc2ccccc2)c1Cl,7.6% (inactive),4.96%
CC(=NNC(=S)Nc1ccccc1)c1ccc2c(c1)OCO2,4.36% (inactive),-7.15%
O=C(CCCC(=O)NN=Cc1ccccc1C(=O)O)NN=Cc1ccccc1C(=O)O,3.15% (inactive),3.53%
CN1CCN(C(=O)C2=CC(c3ccccc3)CC(OCc3ccc(CO)cc3)O2)CC1 (stereo not drawn),10.4% (inactive) and -0.342% (inactive),12.8% and -5.24%
CC(Cc1ccccc1)=NNC(=O)CNC(=O)c1cccc(Br)c1,-10% (inactive),-2.78%
CCC(=NNC(C)=O)c1ccc(OC(F)F)cc1,18.5% (inactive),-1.52%
